Holding throughout (assay): NCI-60 one-dose screen, 48 h (100 = growth as untreated, 0 = no growth, -100 = all killed)
One assay relates to HCT-15 colon. To be noted: 10 µM unless noted.
The next assay deals with HT29 colon. To be noted: 10 µM unless noted.
The test system of a further assay is SNB-75 CNS. To be noted: 10 µM unless noted.
For the next assay, the system named is SNB-19 CNS. The note with it: 10 µM unless noted.
The subject of a further assay is U251 CNS. The note with it: 10 µM unless noted.
A further assay has as its system PC-3 prostate. The note with it: 10 µM unless noted.
The next assay deals with SK-MEL-5 melanoma. To be noted: 10 µM unless noted.
A further assay concerns UACC-62 melanoma. To be noted: 10 µM unless noted.
The subject of a further assay is LOX IMVI melanoma. The note with it: 10 µM unless noted.
For the next assay, the system named is SK-MEL-28 melanoma. To be noted: 10 µM unless noted.
For a further assay, the system named is SK-MEL-2 melanoma. To be noted: 10 µM.
Another assay concerns EKVX NSCLC. To be noted: 10 µM unless noted.
The next assay relates to SN12C renal. The note with it: 10 µM unless noted.
The subject of another assay is TK-10 renal. To be noted: 10 µM unless noted.
For another assay, the system named is ACHN renal. To be noted: 10 µM unless noted.
The next assay concerns CAKI-1 renal. The note with it: 10 µM unless noted.
Another assay deals with CCRF-CEM leukemia. The note with it: 10 µM unless noted.
The next assay concerns MOLT-4 leukemia. The note with it: 10 µM unless noted.
In the next assay the test system is UO-31 renal. The note with it: 10 µM unless noted.
A further assay relates to A498 renal. The note with it: 10 µM unless noted.

The values that follow come from PubChem BioAssay (NCI).

Molecules are shown by their SMILES. About 83,000 compounds went through this panel and 20% of them were active in at least one assay; those are over-represented in the sample as a whole.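 Negative percent growth values reflect cell death: -40 means 40% of the cells present at the start died, and -100 means all died.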 A number with no mark means an inactive call. Activity calls are given as the source filed them. How the source made its calls: active means growth percent below 10; inactive means the rest.

As to `N#Cc1c(NC(=O)c2ccco2)[n+]([O-])c2cc(F)c(F)cc2[n+]1[O-]`, the growth in the assay with HCT-15 colon was 70.5%; in the assay with HT29 colon, 93.6%; in the assay on SNB-75 CNS, 83.3%; in the assay with SNB-19 CNS, 85.7%; with U251 CNS, 92.3%; in the assay on PC-3 prostate, 80.7%. Further, the growth is 61.3% in the assay on SK-MEL-5 melanoma; 88.4% with UACC-62 melanoma; 83.4% in the assay with LOX IMVI melanoma; 94.5% with SK-MEL-28 melanoma; 97.2% with SK-MEL-2 melanoma; 109% in the assay with EKVX NSCLC. Also, the growth is 94.9% in the assay with SN12C renal; 80.2% in the assay with TK-10 renal; 97.8% in the assay with ACHN renal; 66.7% in the assay on CAKI-1 renal; 67.2% in the assay with CCRF-CEM leukemia; 75% in the assay on MOLT-4 leukemia.
Take `COc1ccc(C2OC(c3cc(-c4cc5ccccc5o4)nn3-c3ccccc3)=NN2C(C)=O)cc1` (stereo unspecified): the growth in the assay on HCT-15 colon is 97.2%; with HT29 colon, 93.3%; in the assay with SNB-75 CNS, 87.5%; in the assay with SNB-19 CNS, 91.3%; in the assay with U251 CNS, 96.2%; in the assay on PC-3 prostate, 88.9%. Further, the growth is 8.69% (active) in the assay with SK-MEL-5 melanoma; 86.9% in the assay on UACC-62 melanoma; 85.5% with LOX IMVI melanoma; 109% in the assay with SK-MEL-28 melanoma; 94.5% in the assay with SK-MEL-2 melanoma; 94.5% with EKVX NSCLC. The growth is 93.2% in the assay on SN12C renal; 111% in the assay with TK-10 renal; 99.3% with ACHN renal; 100% in the assay on CAKI-1 renal; 95.5% in the assay with CCRF-CEM leukemia; 83% with MOLT-4 leukemia.
`Clc1ccc2c(NCCNc3nc(N4CCCC4)nc4ccccc34)ccnc2c1`: the growth in the assay on HCT-15 colon is -34.5% (active); in the assay with HT29 colon, -27.2% (active); with SNB-75 CNS, 12.5%; in the assay on SNB-19 CNS, 25.1%; in the assay on U251 CNS, -44% (active); in the assay with PC-3 prostate it was 21.9%. Further, the growth in the assay with SK-MEL-5 melanoma was -97.1% (active); in the assay on UACC-62 melanoma it was -56.6% (active); in the assay on LOX IMVI melanoma it was -85.7% (active); in the assay with SK-MEL-28 melanoma, -54.2% (active); in the assay on SK-MEL-2 melanoma it was -42.9% (active); in the assay on EKVX NSCLC, 24.4%. The growth with SN12C renal is 3.63% (active); in the assay with UO-31 renal it was -72.3% (active); in the assay with TK-10 renal, -47.3% (active); with ACHN renal it was -83% (active); in the assay with A498 renal, -5.18% (active); in the assay on CCRF-CEM leukemia it was 5.08% (active). Further, the growth in the assay on MOLT-4 leukemia was -5.18% (active).
Turning to `CC1(C)NC(=O)c2[nH]c3c(Cl)c(Cl)ccc3c2C1C#N` (stereo unspecified), the growth in the assay with HCT-15 colon is 87.9%; in the assay with HT29 colon, 78.2%; in the assay with SNB-75 CNS it was 75.7%; in the assay on SNB-19 CNS, 87.5%; in the assay on U251 CNS, 81.7%; in the assay with PC-3 prostate, 79.6%. Also, the growth is 8.85% (active) in the assay with SK-MEL-5 melanoma; 73.1% with UACC-62 melanoma; 85.5% in the assay with LOX IMVI melanoma; 103% in the assay on SK-MEL-28 melanoma; 80.6% with SK-MEL-2 melanoma; 67.2% in the assay with EKVX NSCLC. Also, the growth in the assay with SN12C renal is 89.5%; with TK-10 renal, 63.2%; in the assay with ACHN renal, 78.6%; in the assay with CAKI-1 renal, 49.8%; in the assay with CCRF-CEM leukemia, 70.3%; in the assay on MOLT-4 leukemia, 62%.
Take `COC(=O)C1=C(C(=O)OC)C23C=C(C)C1C2=C(C)C1(CC1)[C@@](C)(O)C3=O` (stereo partly specified): the growth was 6.97% (active) in the assay with HCT-15 colon; -0.501% (active) in the assay with HT29 colon; -56.5% (active) with SNB-75 CNS; 7.17% (active) in the assay with SNB-19 CNS; 2.06% (active) in the assay with U251 CNS; 11.5% in the assay with PC-3 prostate. In addition, the growth in the assay with SK-MEL-5 melanoma was -75.7% (active); in the assay on UACC-62 melanoma, -45.2% (active); with LOX IMVI melanoma, -14.3% (active); in the assay on SK-MEL-28 melanoma, -22.5% (active); with SK-MEL-2 melanoma, -54.6% (active); in the assay with EKVX NSCLC, -6% (active). The growth with SN12C renal is 9.49% (active); in the assay with UO-31 renal it was -28% (active); in the assay with TK-10 renal, -6.99% (active); in the assay with ACHN renal, 3.21% (active); in the assay with A498 renal it was -44% (active); in the assay with CCRF-CEM leukemia it was 66.5%. Also, the growth in the assay with MOLT-4 leukemia was 73.6%.
For `Clc1nc(Cl)c2ncn(CC#CCn3cnc4c(Cl)nc(Cl)nc43)c2n1`, the growth with HCT-15 colon was -65.7% (active); in the assay on HT29 colon, -44.2% (active); in the assay on SNB-75 CNS it was 8.25% (active); in the assay on SNB-19 CNS it was 12.2%; in the assay on U251 CNS it was -75.8% (active); with PC-3 prostate, -72.1% (active). In addition, the growth with SK-MEL-5 melanoma was -66.9% (active); in the assay on UACC-62 melanoma it was -11.6% (active); in the assay with LOX IMVI melanoma, -83.4% (active); in the assay on SK-MEL-28 melanoma, -26.1% (active); with SK-MEL-2 melanoma it was 65.3%; in the assay with EKVX NSCLC, -39.3% (active). Also, the growth is 3.09% (active) in the assay on SN12C renal; -31.5% (active) in the assay with TK-10 renal; -53.3% (active) in the assay with ACHN renal; -96.5% (active) in the assay on CAKI-1 renal; -62.2% (active) in the assay on CCRF-CEM leukemia; 1.03% (active) in the assay with MOLT-4 leukemia.
As for `CO/C=C/C(=O)c1cc2cnc3c(=N)cc(NC(=O)C(C)C)c([nH]1)c23`, the growth was -26.8% (active) in the assay on HCT-15 colon; -21.5% (active) in the assay with HT29 colon; -11.8% (active) in the assay on SNB-75 CNS; -29.8% (active) in the assay on SNB-19 CNS; -74.3% (active) in the assay with U251 CNS; -21.6% (active) in the assay on PC-3 prostate. The growth with SK-MEL-5 melanoma was -96.9% (active); in the assay on UACC-62 melanoma, -53.8% (active); with LOX IMVI melanoma, -73.9% (active); in the assay with SK-MEL-28 melanoma, -44.8% (active); in the assay on SK-MEL-2 melanoma, -65.6% (active); in the assay on EKVX NSCLC, -36.4% (active). Also, the growth in the assay on SN12C renal was 1.75% (active); in the assay on UO-31 renal, -20.1% (active); in the assay with TK-10 renal, -47.2% (active); in the assay on ACHN renal, -1.54% (active); with A498 renal it was -46.1% (active); in the assay on CCRF-CEM leukemia, 0.169% (active). In the assay with MOLT-4 leukemia, the growth was -38.7% (active).
As for `NC(=O)c1n[nH]n2c1nc(=O)c1c3c(sc12)CCCC3`, the growth in the assay with HCT-15 colon was 107%; in the assay with HT29 colon, 106%; in the assay with SNB-75 CNS, 102%; in the assay on SNB-19 CNS, 104%; with U251 CNS it was 97%; with PC-3 prostate, 85.3%. In addition, the growth in the assay with SK-MEL-5 melanoma is -31.5% (active); in the assay on UACC-62 melanoma, 103%; in the assay on LOX IMVI melanoma, 99.3%; with SK-MEL-28 melanoma it was 120%; in the assay on SK-MEL-2 melanoma, 106%; in the assay with EKVX NSCLC it was 101%. Moreover, the growth in the assay on SN12C renal is 101%; with UO-31 renal it was 84.4%; in the assay with TK-10 renal it was 106%; in the assay with ACHN renal it was 111%; in the assay with A498 renal, 115%; with CCRF-CEM leukemia, 84.2%. For the same molecule, the growth in the assay on MOLT-4 leukemia was 100%.
For the molecule `CC(=Nc1ccccc1)C1=C(O)C(Cc2ccccc2)NC1=O` (stereo unspecified), the growth in the assay with HCT-15 colon was 5.57% (active); in the assay on HT29 colon it was -0.116% (active); in the assay with SNB-75 CNS, 19.1%; in the assay with SNB-19 CNS, 16.4%; in the assay with U251 CNS, 15.5%; in the assay with PC-3 prostate, 5.74% (active). The growth is -43.3% (active) in the assay on SK-MEL-5 melanoma; 24.6% with UACC-62 melanoma; 18.5% in the assay with LOX IMVI melanoma; 37.8% in the assay with SK-MEL-28 melanoma; 26.9% with SK-MEL-2 melanoma; 23.3% in the assay with EKVX NSCLC. The growth in the assay with SN12C renal is 36.6%; with UO-31 renal, 43.6%; in the assay with TK-10 renal, 54.2%; in the assay on ACHN renal, 40.8%; in the assay with A498 renal it was -22.1% (active); in the assay with MOLT-4 leukemia, 0.239% (active).
